Reference: ChEMBL document CHEMBL3988442, “University of Dundee, Small-Polar-MMV Screening Library” (2021)
Screen size: about 38,000 compounds; about 1,200 (3.2%) showed an effect of 50% or more. The median lay at about -58%. The full list was thinned out, with strong results kept by preference.

system: Plasmodium falciparum; assay: Calibr Malaria Delayed Death Assay SOP; assay type: functional, organism-based; design: scale not given: in the data most compounds retested in dose-response had high values; settings: concentration 4.99e-06 (unit not given; other assays of the set use mol/L)

Point of comparison: CCn1nc(C)c(C(=O)NCc2csc(C3CC3)n2)c1C, “Percent Effect” value -85.55%. Against it:
- Cc1cc(CN(C)c2nc(-c3ccco3)nc3c2CCN(C)CC3)on1 — higher, -7.108%
- O=C(COc1cccc2c1CCC2=O)NCCOc1ccccc1 — lower, -101.5%
- Cn1cc(C[C@H]2[C@H](O)CCN2Cc2ccc3c(c2)OCO3)cn1 — lower, -152.7%
- COc1cc(CNc2ccc(C)c(Cl)c2)ccc1OCC(N)=O — higher, -61.06%
- O=C(CN1CCCC1Cn1cncn1)Nc1ccnn1C1CCCC1 (stereo unspecified) — higher, -46.57%
- NC(=O)c1nc(-c2cccc(Cl)c2)oc1N — lower, -143.3%
- Clc1ccc(C2(CNC3=NCCN3)CC2)cc1.I — higher, 82.97%
- CC(NC(=O)NCC1(c2ccc(Cl)cc2)CC1)c1nncn1C (stereo unspecified) — higher, -41.57%
- CCCNC(=O)c1c(-n2cnnn2)sc2c1CCC2 — higher, -55.33%
- CC(=O)NC(CC(=O)Nc1nc(C)c(C)s1)c1ccccc1 (stereo unspecified) — higher, -83.12%
- O=C(c1ccco1)N1CCC2(CCCN(c3ncc(F)cn3)C2)C1 (stereo unspecified) — lower, -116%
- Fc1cnc(N2CCCC3(CCN(Cc4ccco4)C3)C2)nc1.O=C(O)C(F)(F)F.O=C(O)C(F)(F)F (stereo unspecified) — higher, 77%
- COc1cccc(CN2CCC3(CC2)CCN(c2ncc(F)cn2)C3)c1.O=C(O)C(F)(F)F — lower, -115%
- O=C(O)C(F)(F)F.O=C(c1ccncc1)N1CCC2(CCCN(c3ncc(F)cn3)C2)C1 (stereo unspecified) — lower, -90.51%
- Fc1cnc(N2CCCC3(CN(Cc4ccccc4)CCO3)C2)nc1.O=C(O)C(F)(F)F (stereo unspecified) — lower, -95.68%
- Fc1ccc(CN2CCC3(CCCN(c4nncs4)C3)C2)cc1.O=C(O)C(F)(F)F (stereo unspecified) — lower, -107.3%
- Cc1cnc(N2C[C@@H]3CN(Cc4ccco4)CCC[C@]3(C(=O)O)C2)nc1.O=C(O)C(F)(F)F — higher, -71.37%
- Fc1cnc(N2CCCC3(CCN(Cc4ccoc4)C3)C2)nc1.O=C(O)C(F)(F)F.O=C(O)C(F)(F)F (stereo unspecified) — higher, 72.25%
- COc1cccc(CN2CCC3(CCN(c4ncc(F)cn4)CC3)C2)c1.O=C(O)C(F)(F)F — higher, -47.02%
- COc1ccc(CN2CCC3(CCCN(c4ncc(F)cn4)C3)C2)cc1.O=C(O)C(F)(F)F (stereo unspecified) — higher, 86.34%
- CC(C)CCN1CCC2(CCCN(c3nncs3)C2)C1.O=C(O)C(F)(F)F (stereo unspecified) — higher, -67.46%
- CC(C)c1ccc(CN2CCC3(CCCN(c4nncs4)C3)C2)cc1.O=C(O)C(F)(F)F (stereo unspecified) — higher, 73.03%
- Cc1oc(-c2nc(C#N)c(NC(C)C)o2)cc1S(=O)(=O)N1CCCC1 — lower, -121.8%
- Cc1ncc2c(n1)CN(Cc1nc(-c3ccco3)oc1C)CC2 — lower, -128.1%
- CC(C)C(=O)N1CCN(Cc2csc(-c3ncccn3)n2)CC1 — higher, -79.45%
- Cc1noc(C)c1CN1CCc2ncnc(-c3cnn(C)c3)c2CC1.O=C(O)C(F)(F)F — higher, -17.12%
- CCC(=O)NCC(=O)NC(C)c1ccc(OCCC(C)C)cc1 (stereo unspecified) — higher, 22.17%
- COc1cc(-c2cc(=O)[nH]cn2)cc(OC)c1OC — higher, -8.244%
- CC(=O)N1[C@H](CN(C)C)C[C@@H]2CN(C(=O)c3cccc(F)c3)CC[C@@H]21.O=C(O)C(F)(F)F — lower, -121.5%
- CCC(NC(=O)CNCC(F)(F)F)c1cc(F)ccc1F (stereo unspecified) — lower, -157%
- Fc1cnc(N2CCCC3(CCN(Cc4nccs4)C3)C2)nc1 (stereo unspecified) — higher, 21.75%
- O=C(c1ccoc1)N1CCC2(CCCN(c3ncc(F)cn3)C2)C1 (stereo unspecified) — higher, -22.39%
- COc1cc(N2C[C@H](C(=O)N3CCCC3)[C@@H]3CCO[C@@H]3C2)ncn1 — higher, -18.3%
- Cc1cnc(CN(C)C2CCN(Cc3nc4c(F)cccc4[nH]3)C2)o1 (stereo unspecified) — higher, -76.29%
- COc1nn(C)c2c1CCCN(C(=O)c1cscn1)C2 — higher, -85.03%
- CCOC(C)C(=O)Nc1ccnn1-c1ccccc1C (stereo unspecified) — lower, -113.5%
- Cl.Clc1ccc(-c2ccc(C3CNCCO3)nc2)cc1 (stereo unspecified) — higher, 85.23%
- O=C(C(c1ccccc1)S(=O)(=O)c1ccccc1)N1CCCCC1 (stereo unspecified) — lower, -134.4%
- CCc1nc(C)sc1CN1CC[C@@](O)(C2CC2)[C@H](C)C1 — higher, -41.51%
- Cc1csc(C(=O)N2CCCC(c3[nH]ncc3S(C)(=O)=O)C2)c1 (stereo unspecified) — higher, -79.4%
- O=C(NCC(O)c1ccsc1)Nc1cccs1 (stereo unspecified) — higher, -26.53%
- Fc1cnc(N2CCCC3(CN(Cc4cccs4)CCO3)C2)nc1.O=C(O)C(F)(F)F (stereo unspecified) — higher, -85.22%
- O=C(O)C(F)(F)F.O=C(O)C(F)(F)F.c1cnc(N2CCOCC3(CCCN(Cc4cccs4)C3)C2)nc1 (stereo unspecified) — higher, -21.37%
- CC(C)CN1CCCC2(CCN(c3ccccn3)C2)C1.O=C(O)C(F)(F)F (stereo unspecified) — higher, 70.33%
- Cc1cnc(N2CCC3(CC2)CN(Cc2cccs2)CCO3)nc1.O=C(O)C(F)(F)F.O=C(O)C(F)(F)F — higher, -40.39%
- O=C(O)C(F)(F)F.O=C(O)C(F)(F)F.c1csc(CN2CCCC3(COCCN(c4cnccn4)C3)C2)c1 (stereo unspecified) — higher, 45.61%
- Fc1cnc(N2CCCC3(CCN(Cc4cccs4)C3)C2)nc1.O=C(O)C(F)(F)F.O=C(O)C(F)(F)F (stereo unspecified) — higher, 67.75%
- CC(C)CN1CCCC2(CCN(c3ccc(C#N)cn3)C2)C1.O=C(O)C(F)(F)F (stereo unspecified) — higher, 4.981%
- O=C(O)C(F)(F)F.c1ccc(N2CCCC3(CCN(Cc4cccs4)C3)C2)nc1 (stereo unspecified) — higher, 72.7%
- COc1cc(N2CCC3(CCCN(Cc4ccccn4)C3)C2)ncn1.O=C(O)C(F)(F)F (stereo unspecified) — higher, -7.04%
